The text below walks through data of PubChem BioAssay AID1159580 (chemical genetic matrix, 2015).

This experiment in a line: chemical genetic growth profiling, strain panel (AID 1159580).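 Further: tested at 20 µM; growth read once vehicle control cultures reached saturation at 30 °C; 1 = growth at the plate median or of vehicle wells; lower values mean less growth of the strain.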 The following applies: growth OD.
Where [1] appears, read: S. cerevisiae deletion strains, locus YAL013W, strain DEP1, active compounds read low.
Setting [2] is: S. cerevisiae deletion strains, locus YBR229C, strain ROT2, active compounds read low.
The mark [3] stands for this setting: S. cerevisiae deletion strains, locus YDL101C, strain DUN1, active compounds read low.
Setting [4] is: S. cerevisiae deletion strains, locus YDL134C, strain PPH21, active compounds read low.
Setting [5] is: S. cerevisiae deletion strains, locus YDR150W, strain NUM1, active compounds read low.
Where [6] appears, read: S. cerevisiae deletion strains, locus YEL061C, strain CIN8, active compounds read low.
Where [7] appears, read: S. cerevisiae deletion strains, locus YGR078C, strain PAC10, active compounds read low.
Where [8] appears, read: S. cerevisiae deletion strains, locus YHR030C, strain SLT2, active compounds read low.
Where [9] appears, read: S. cerevisiae deletion strains, locus YHR087W, strain rtc3, active compounds read low.
[10] abbreviates: S. cerevisiae deletion strains, locus YJL187C, strain SWE1, active compounds read low.
Setting [11] is: S. cerevisiae deletion strains, locus YJR043C, strain POL32, active compounds read low.
Where [12] appears, read: S. cerevisiae deletion strains, locus YJR075W, strain HOC1, active compounds read low.
The mark [13] stands for this setting: S. cerevisiae deletion strains, locus YLR039C, strain RIC1, active compounds read low.
[14] abbreviates: S. cerevisiae deletion strains, locus YLR058C, strain SHM2 (second series), active compounds read low.
[15] abbreviates: S. cerevisiae deletion strains, locus YLR085C, strain ARP6, active compounds read low.
The mark [16] stands for this setting: S. cerevisiae deletion strains, locus YLR262C, strain YPT6, active compounds read low.
The mark [17] stands for this setting: S. cerevisiae deletion strains, locus YML094W, strain GIM5, active compounds read low.
The mark [18] stands for this setting: S. cerevisiae deletion strains, locus YMR219W, strain ESC1, active compounds read low.
[19] abbreviates: S. cerevisiae deletion strains, locus YMR263W, strain SAP30, active compounds read low.
[20] abbreviates: S. cerevisiae deletion strains, locus YMR307W, strain GAS1, active compounds read low.
Where [21] appears, read: S. cerevisiae deletion strains, locus YNL153C, strain GIM3, active compounds read low.
The mark [22] stands for this setting: S. cerevisiae deletion strains, locus YNL298W, strain CLA4 (second series), active compounds read low.
The mark [23] stands for this setting: S. cerevisiae deletion strains, locus YNL322C, strain KRE1, active compounds read low.
[24] abbreviates: S. cerevisiae deletion strains, locus YNR030W, strain Alg12, active compounds read low.
Setting [25] is: S. cerevisiae deletion strains, locus YPL055C, strain LGE1, active compounds read low.
Where [26] appears, read: S. cerevisiae deletion strains, locus YPL241C, strain CIN2, active compounds read low.
[27] abbreviates: S. cerevisiae deletion strains, locus YPR135W, strain CTF4, active compounds read low.

Screen size: about 5,500 compounds; about 2,000 (36%) were called active. Inconclusive results (about 18%) are left out. This is one part of the list. Unmarked numbers belong to inactive results. No stated cut-off is given here; in the data, active means normalized growth mostly below about 0.91 (no sharp cut-off); inconclusive means no clear call, values can overlap the other calls; inactive means mostly above about 0.92.

For `Cn1c(=S)[nH]c2cc(C(F)(F)F)ccc21`, the normalized growth is 0.977 under setting [1]; 0.987 under setting [2]; 0.968 under setting [3]; 0.979 under setting [4]; 0.959 under setting [5]; 0.888 (active) under setting [6]. Further, the normalized growth under setting [7] is 0.975; the normalized growth under setting [8] was 0.767; the normalized growth under setting [9] was 1; the normalized growth under setting [10] is 0.98; the normalized growth under setting [11] was 0.978; the normalized growth under setting [12] was 1.02. In addition, the normalized growth was 0.538 (active) under setting [13]; 0.974 under setting [14]; 0.378 (active) under setting [15]; 0.733 (active) under setting [16]; 0.911 under setting [17]; 0.987 under setting [18]. Besides, the normalized growth was 0.966 under setting [19]; 0.718 under setting [20]; 0.997 under setting [21]; 0.803 (active) under setting [22]; 0.998 under setting [23]; 0.946 under setting [24]. Moreover, the normalized growth under setting [25] is 0.866; the normalized growth under setting [26] was 0.925; the normalized growth under setting [27] was 0.617 (active); the normalized growth (S. cerevisiae strains, strain wild type, active compounds read low) is 0.969.
For the molecule `FC(F)(F)c1ccc2[nH]c(=S)[nH]c2c1`, the normalized growth is 0.995 under setting [1]; 0.996 under setting [2]; 0.983 (S. cerevisiae deletion strains, locus YCL061C, strain MRC1, active compounds read low); 0.983 under setting [3]; 0.99 under setting [4]; 0.986 under setting [5]. In addition, the normalized growth under setting [6] was 0.998; the normalized growth under setting [7] is 0.982; the normalized growth (S. cerevisiae deletion strains, locus YGR229C, strain SMI1, active compounds read low) is 1; the normalized growth under setting [8] was 0.89; the normalized growth under setting [9] is 0.999; the normalized growth under setting [10] is 0.997. Also, the normalized growth reads like this: under setting [11], 0.986; under setting [12], 1.01; under setting [13], 0.952; under setting [14], 0.994; under setting [15], 0.955; under setting [16], 0.963. Further, the normalized growth runs as follows: under setting [17], 0.905; under setting [18], 1; under setting [19], 1.02; (S. cerevisiae deletion strains, locus YNL128W, strain TEP1, active compounds read low) 0.993; under setting [21], 1; under setting [22], 0.979. Moreover, the normalized growth was 0.997 under setting [23]; 0.977 under setting [24]; 0.997 (S. cerevisiae deletion strains, locus YOL006C, strain TOP1, active compounds read low); 0.98 under setting [25]; 0.966 under setting [26]; 0.779 under setting [27].
Take `O=c1[nH]c2cc(C(F)(F)F)ccc2n1-c1cc(C(F)(F)F)ccc1O`: the normalized growth by setting is: under setting [1], 1.02; (S. cerevisiae deletion strains, locus YAL040C, strain CLN3, active compounds read low) 0.998; (S. cerevisiae deletion strains, locus YCL061C, strain MRC1 (second series), active compounds read low) 1.01; under setting [5], 1.01; (S. cerevisiae deletion strains, locus YDR363W, strain ESC2, active compounds read low) 1.01; (S. cerevisiae deletion strains, locus YER002W, strain NOP16, active compounds read low) 1.02. Moreover, the normalized growth was 1.03 under setting [7]; 1.02 under setting [20]; 0.961 (S. cerevisiae deletion strains, locus YNL175C, strain NOP13, active compounds read low); 0.995 (S. cerevisiae deletion strains, locus YNL197C, strain WHI3, active compounds read low); 0.998 (S. cerevisiae deletion strains, locus YNL224C, strain SQS1, active compounds read low); 0.903 (S. cerevisiae deletion strains, locus YOR083W, strain WHI5 (second series), active compounds read low). In addition, the normalized growth under setting [25] was 1.01.
For the molecule `Cc1ncc([N+](=O)[O-])n1CC(O)CCl` (stereo not drawn), the normalized growth is, setting by setting: (S. cerevisiae deletion strains, locus YHR079C, strain IRE1, active compounds read low) 0.977; (S. cerevisiae deletion strains, locus YJL095W, strain BCK1, active compounds read low) 0.965; (S. cerevisiae deletion strains, locus YJR066W, strain TOR1, active compounds read low) 0.956; (S. cerevisiae deletion strains, locus YLR113W, strain HOG1, active compounds read low) 0.978; (S. cerevisiae deletion strains, locus YNL183C, strain NPR1, active compounds read low) 0.922; (S. cerevisiae deletion strains, locus YOR231W, strain MKK1, active compounds read low) 0.97. Also, under “S. cerevisiae deletion strains, locus YPL256C, strain CLN2, active compounds read low”, the normalized growth was 0.933.
